This note sets out measurements from PubChem BioAssay AID488969 (Vanderbilt High Throughput Screening Facility, 2010).

Where “and” joins values, the source holds several entries; their conditions need not be identical. Identical values can stand only once. The full ranking holds about 110,000 compounds; the median of “z-score” is about -0.1, and the highest 2% start at about 2. Shown is part of a subset that was picked to be rich in the highest values. Calls of active or inactive are those of the source.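 How the source made its calls: active means z-score in the third read window above 3 or below -3; inactive means the rest.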

Metabotropic glutamate receptor 8 (Rattus norvegicus), sequence (P70579 whole entry, looked up): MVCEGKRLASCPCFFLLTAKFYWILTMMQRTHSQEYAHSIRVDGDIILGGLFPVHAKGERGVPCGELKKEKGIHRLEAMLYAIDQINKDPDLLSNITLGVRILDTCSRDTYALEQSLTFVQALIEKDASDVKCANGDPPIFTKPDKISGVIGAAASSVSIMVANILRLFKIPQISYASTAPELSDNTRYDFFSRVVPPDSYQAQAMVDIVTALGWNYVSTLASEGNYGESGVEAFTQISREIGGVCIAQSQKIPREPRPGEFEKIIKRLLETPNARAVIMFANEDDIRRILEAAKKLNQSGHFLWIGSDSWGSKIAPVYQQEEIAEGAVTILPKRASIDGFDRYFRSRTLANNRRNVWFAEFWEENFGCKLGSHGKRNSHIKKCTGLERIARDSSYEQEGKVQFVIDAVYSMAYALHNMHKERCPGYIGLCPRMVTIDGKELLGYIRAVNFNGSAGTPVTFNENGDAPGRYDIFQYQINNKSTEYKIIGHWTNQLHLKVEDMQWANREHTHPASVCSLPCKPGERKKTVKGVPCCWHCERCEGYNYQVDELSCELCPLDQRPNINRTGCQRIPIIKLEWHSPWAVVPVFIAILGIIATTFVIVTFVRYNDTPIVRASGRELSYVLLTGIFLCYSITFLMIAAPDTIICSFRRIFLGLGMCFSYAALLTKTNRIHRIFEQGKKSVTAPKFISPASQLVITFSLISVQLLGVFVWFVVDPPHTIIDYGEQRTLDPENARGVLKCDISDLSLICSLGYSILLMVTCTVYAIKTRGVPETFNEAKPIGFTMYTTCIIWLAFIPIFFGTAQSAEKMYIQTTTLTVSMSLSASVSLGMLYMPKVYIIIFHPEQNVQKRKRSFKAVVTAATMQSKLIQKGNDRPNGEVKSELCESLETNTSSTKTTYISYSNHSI

This experiment concerns the target Metabotropic glutamate receptor 8 (Rattus norvegicus) (UniProt P70579). Put plainly: rat mGluR8 modulators via GIRK flux, primary screen, cell-based, thallium flux, HTS (AID 488969). Conditions: HEK293 rat mGluR8, GIRK (G protein-gated inwardly rectifying potassium channel) thallium flux, FluoZin2; at 10 µM; stronger effect = higher value; submaximal glutamate (EC20) added with thallium.
Compound `O=C1OC2(CCCCC2)OC(=O)C1=CNc1ccc2c(c1)OCO2` gave a z-score of 0.207.

Consider `COc1ccc(CCNC(=S)Nc2ccc(C)cc2C)cc1`, for which the z-score is -0.0431.

`CC(C)(C)C(=O)CN1C(=O)C2(OCCO2)c2ccccc21` displayed a z-score of 0.508.

With `O=C(CC(=O)c1cc(Cl)ccc1O)c1ccccc1`, the z-score was 3.32 (active).

`CCOc1cc2[nH]c(=S)n(CCN3CCCCC3CC)c(=O)c2cc1OCC` (configuration not stated) registered a z-score of 1.73.

The compound `Cc1ccccc1NC(=O)NCC1CCCO1` (configuration not stated) had a z-score of 0.73.

On to `CCCOc1ccc(OCC(=O)c2[nH]c(C)c(C(C)=O)c2C)cc1`, for which the z-score amounted to 0.149.

On to `C=CCNC(=S)Nc1sc2c(c1C(=O)OCC)CCN(C(=O)OCC)C2`, for which the z-score was 0.145.

Compound `COc1ccc2c(C(=O)CN3CC(C)OC(C)C3)c[nH]c2c1` (configuration not stated) came in with a z-score of -0.0527.

`CCOC(=O)N1CCN(C(=O)c2nc3ccccc3s2)CC1` gave a z-score of 2.8.

For the compound `Cc1ccccc1OCCCC(=O)Nc1nccs1`, the z-score was found to be 2.49.

Turning to `CC(=O)c1cnc(Nc2ccccc2)s1`, the z-score is 0.548.

With `COc1ccc(-c2nc(NC(=O)CSc3nnc4ccccn34)ns2)cc1`, the z-score was found to be -0.0274.

`COc1nc(N2CCOCC2)nc(C)c1[N+](=O)[O-]` had a z-score of -0.535.

`CCC(=O)Nc1ccc(NC(=O)CN2CCCC(C)C2)c(Cl)c1` (configuration not stated) gave a z-score of -0.146.

`Cn1cc(Cl)c(C(=O)Nc2nc3ccc(Cl)cc3s2)n1` registered a z-score of 0.119.

On to `CCn1ncc(Cl)c1C(=O)Nc1ccncc1`, for which the z-score came to -0.171.

Compound `CCOc1ccc(NC(=S)N(CCCN2CCOCC2)Cc2cn(C)c3ccccc23)cc1` showed a z-score of -0.232.

On to `COc1cc(CNCC(O)c2ccccc2)ccc1OCc1ccc(Cl)nc1` (configuration not stated), for which the z-score was 1.26.

In turn, `CC(NC(=O)c1ccc(F)cc1)c1nc2ccccc2n1Cc1ccccc1F` (configuration not stated) displayed a z-score of -0.254.

On to `O=C(Nc1ccc(Br)cc1)c1ccc(N2C(=O)C3CC=CCC3C2=O)cc1` (configuration not stated), for which the z-score was 0.106.

`COc1ccc(CCNC(=O)C2CCN(S(=O)(=O)c3ccc(OC)c(OC)c3)CC2)cc1` displayed a z-score of -0.362.

`Cc1cc(N=Cc2cc(Br)ccc2O)no1` gave a z-score of -1.2.

Turning to `Cc1cccc(OCC(=O)NC(=S)Nc2ccccc2N2CCOCC2)c1`, the z-score was 3.14 (active).

On to `COc1cccc(C(=O)CSc2nnnn2C)c1`, for which the z-score came out at -0.273.

For `COc1ccc(Cl)cc1NC(=S)NCCc1c[nH]c2ccccc12`, the z-score came to 0.142.

As to `CC(C)N1CCC(=NNc2ccc(S(=O)(=O)N3CCOCC3)cc2[N+](=O)[O-])CC1`, the z-score is 0.0912.

On to `Cc1ccc(-c2cc(C(=O)N3CCN(C(=O)c4ccco4)CC3)no2)cc1`, for which the z-score came out at -0.304.

Compound `COC(=O)c1sccc1-c1ccc(/C=N/OCc2c(Cl)cccc2Cl)o1` registered a z-score of -0.187.

`COC(=O)C(CC(C)C)NC(=O)c1ccc([N+](=O)[O-])cc1` (configuration not stated): the z-score amounted to 2.03.

Take `O=C(NNc1ncc(C(F)(F)F)cc1Cl)c1c(Cl)cccc1Cl`: the z-score turned out to be 0.951.

In the case of `O=C(Nc1nnc(-c2cccs2)o1)c1cccc(Oc2ccccc2)c1`, the z-score was 14 (active).

Take `NC(=O)C1CCCN(S(=O)(=O)c2ccccc2)C1` (configuration not stated): the z-score is -0.127.

Regarding `COc1ccc(CC(=O)NNC(=S)Nc2ccccc2)cc1Br`, the z-score was 0.376.

As for `CCOC(=O)c1[nH]c2ccc(OC)cc2c1NC(=S)N1CCN(c2ccc(F)cc2)CC1`, the z-score came out at 0.623.

In turn, `CC(C)CC(=O)NC(=S)Nc1nc(-c2ccc(Cl)cc2)cs1` came in with a z-score of 0.0823.

Compound `COc1cc(NC(=O)C2CCCO2)c(OC)cc1Cl` (configuration not stated) displayed a z-score of -0.106.

For `CNC(=S)NNC(=O)COc1ccccc1C`, the z-score was -0.0807.

In turn, `CCC(C)n1ncn(-c2ccc(N3CCN(c4ccc(OC)cc4)CC3)cc2)c1=O` (configuration not stated) showed a z-score of -0.724.

With `COc1cc2c(C(=O)NCc3ccc4c(c3)OCO4)cn(C)c(=O)c2cc1OC`, the z-score is -0.397.

In the case of `COc1ccc(Cl)cc1N(C)C(=O)CCc1nc(-c2ccc(C)cc2)no1`, the z-score worked out at 0.139.

For the compound `COCC(=O)Nc1nnc(COc2ccc(Cl)cc2)s1`, the z-score worked out at 0.279.

`C/C(=N\O)C(C)/[N+]([O-])=C/c1nc(C)c(C)n1O` (configuration not stated) came in with a z-score of 1.53.

On to `COc1cc(OC)c(OC)cc1/C=N/NC(=O)c1ccc(=O)n(C)c1`, for which the z-score is -0.238.

As to `CCCCCCOC(=O)C(C#N)c1nc2ccccc2nc1N1CCN(CC)CC1` (configuration not stated), the z-score came to 0.709.

`Nc1ccccc1SCC(=O)Nc1ccc(N2CCOCC2)cc1`: the z-score was found to be 2.53.

Take `N#Cc1c2n(c(=O)[nH]c1=O)CCCCC2`: the z-score amounted to -0.0381.

Compound `COc1ccc2c(CC(=O)NC3CCCc4ccccc43)coc2c1` (configuration not stated) came in with a z-score of -0.484.

`Cc1cc(C)cc(NC(=S)N=Nc2c(O)n(C)c3ccc(S(=O)(=O)N4CCOCC4)cc23)c1` came in with a z-score of 0.616.

As for `O=C(Nc1ccc(Br)cc1)C1CCC(=O)N1Cc1ccccc1Cl` (configuration not stated), the z-score is 4.3 (active).

As to `COC(=O)c1ccc2nc(Nc3nc4ccc(F)cc4s3)sc2c1`, the z-score was 0.254.

For the compound `O=C(CCS(=O)(=O)c1ccc(Br)cc1)Nc1cc(F)ccc1F`, the z-score is -0.0256.

In turn, `COc1ccc(C(=O)N2C(=S)NC(=O)/C2=C\c2ccc(C)cc2)cc1` displayed a z-score of 2.75.

Take `Cc1cccc(C)c1NC(=O)C(NC(=O)c1ccccn1)c1ccccc1[N+](=O)[O-]` (configuration not stated): the z-score was 0.95.

In turn, `Cc1cc(C)c2nc(SCC(=O)N3CC(=O)Nc4ccccc43)c(C#N)cc2c1` came in with a z-score of -0.188.

`COc1ccc(S(=O)(=O)NC(C(C)C)C(C)C)cc1OC` came in with a z-score of 0.101.

Take `CCOC(=O)Cc1csc(NC(=O)c2cccc(OC)c2)n1`: the z-score came to 0.0443.

Turning to `CC(C)(C)NC(=O)C(=O)NNC(=O)c1ccc(C(C)(C)C)cc1`, the z-score was 5.3 (active).

`COc1cccc(-c2cc(C(=O)N3CCN(Cc4ccccc4)CC3)no2)c1`: the z-score is 0.395.

As to `CC(C)NC(=O)Cn1c(=O)cnc2ccccc21`, the z-score was 0.171.

Compound `CSC1=NSC2=NC(=O)/C(=C/c3coc4ccc(O)cc4c3=O)C(=N)N12` came in with a z-score of -0.47.

`CCCCCn1c(SCC(=O)OC)nc2c1c(=O)[nH]c(=O)n2C` returned a z-score of 2.01.

For the compound `Cc1ccccc1Nc1nc(-c2sc(NC(=O)c3ccco3)nc2C)cs1`, the z-score is -0.239.

Compound `CC(C)(C)c1ccccc1OCCCCN1CCCC1` gave a z-score of 2.06.

Compound `Cc1nc(NC(=O)c2ccc(Cl)cc2)sc1-c1csc(Nc2cccc(F)c2)n1` gave a z-score of -0.184.

Regarding `O=[N+]([O-])c1cccc(S(=O)(=O)N2CCC(c3nc(-c4ccncc4)no3)CC2)c1`, the z-score was -0.207.

Consider `O=C(O)CN=C(NS(=O)(=O)c1ccccc1)c1ccccc1`, for which the z-score is 4.61 (active).

Compound `CCCC(C(=O)c1ccccc1)n1cncn1` (configuration not stated) showed a z-score of -0.313.

In the case of `Cc1cccc(-n2c(-c3ccco3)nc3nc4ccccc4nc32)c1`, the z-score was -0.0341.

For the compound `COc1ccsc1C(=O)N1CCN(Cc2ccc3c(c2)OCO3)CC1`, the z-score is -0.0804.

`Cc1cccc(C(=O)/C=C2/c3ccccc3CC(C)(C)N2C)c1`: the z-score was determined as -0.509.

Regarding `C=CCNC(=S)NNC(=O)c1ccc(OCCCC)cc1`, the z-score is -0.162.

`COc1ccc(-c2nnc(NC(=O)c3cc(Cl)ccc3Cl)o2)cc1` displayed a z-score of 1.02.

As for `Cc1noc(C)c1C(=O)OC(C(=O)NC1CCCC1)c1ccc(F)cc1` (configuration not stated), the z-score is 0.659.

In turn, `O=C(CN1CCOCC1)Nc1ccc(Oc2ccccc2)cc1` showed a z-score of 1.91.

For `CC(C)c1onc(C(=O)N2CCCCC2C)c1[N+](=O)[O-]` (configuration not stated), the z-score was -0.0403.

Regarding `O=C(O)C1CCCCN1S(=O)(=O)c1ccc2ccccc2c1` (configuration not stated), the z-score stood at -0.217.

In turn, `Cc1ccc(Cl)cc1NC1=C/C(=N\S(=O)(=O)c2cccs2)c2ccccc2C1=O` registered a z-score of -0.209.

Turning to `Cc1cc2nc3c(c(=O)n2[nH]1)CCCC3`, the z-score is -0.219.

In turn, `O=C(N/N=C/c1ccc([N+](=O)[O-])s1)c1ccccc1Br` returned a z-score of -0.301.

`COCCN(CCOC)C(=O)CCn1c(=O)oc2ccccc21` showed a z-score of 0.976.

For `O=C(CN1CCOCC1)Nc1ccccc1C(=O)O`, the z-score is -0.257.

`Cc1ccccc1C(=O)Nc1nncs1` had a z-score of -0.0319.

For `CCOC(=O)c1cccc(NS(=O)(=O)c2c(C)[nH]c(=O)[nH]c2=O)c1`, the z-score was -0.0134.

In the case of `Cc1ccc(NC(=O)CN2C(=O)N/C(=C/c3ccc(C)s3)C2=O)cc1`, the z-score was 0.22.

Compound `CC(=O)OC1COC(n2ccc3cc([N+](=O)[O-])ccc32)C(OC(C)=O)C1OC(C)=O` (configuration not stated) gave a z-score of 0.0746.

Compound `Cc1cc(N2CCCCCC2)nc2ccccc12` came in with a z-score of -0.134.

Regarding `C/C=C/COC(=O)c1[nH]c2c(c1C)C(=O)CC(c1ccco1)C2` (configuration not stated), the z-score was -0.237.

`COc1ccc(NC(=O)[C@H](COCc2ccccc2)NC(=O)OC(C)(C)C)cc1`: the z-score was 0.329.

`CCC(=O)Nc1nnc(C)s1` displayed a z-score of 0.946.

`O=C(CSc1nnc2ccccn12)Nc1nsc(-c2ccccc2)n1`: the z-score was 3.63 (active).

The compound `CCN(CC)S(=O)(=O)c1ccc(C(=O)Nc2nnc(C(C)C)s2)cc1` showed a z-score of -0.2.

The compound `CC(C)OC(=O)c1cc2c(ccn2C)n1CC(=O)N(Cc1ccccc1)c1ccc(F)cc1` had a z-score of -0.00352.

As for `O=C(O)CSc1cccc2cccnc12`, the z-score was -0.347 and 0.372.

The compound `Cc1ccc(CNC(=O)c2ccc3c(=O)n(CCCN4CCCC4=O)c(=S)[nH]c3c2)cc1` displayed a z-score of -0.167.

As to `CCNC(=S)N/N=C(\C)c1cc2ccccc2o1`, the z-score is 8.26 (active).

For the compound `CCOC(=O)Cc1csc(NC(=S)NC(=O)c2ccccc2)n1`, the z-score is 10.6 (active).

Consider `Cc1ccc(-c2nn(C)c(=O)c3ccccc23)cc1CNS(C)(=O)=O`, for which the z-score was -0.0971.

Turning to `CCSc1nnc(NC(=O)C2CCN(S(=O)(=O)c3ccccc3C(F)(F)F)CC2)s1`, the z-score is -0.565.

Regarding `CC(=O)NC1(C(F)(F)F)C(=O)NC(C)=C1C#N` (configuration not stated), the z-score was -1.29.

In turn, `O=C1/C(=C/c2ccc(N3CCCC3)cc2)NC(=S)N1C1CC1` yielded a z-score of 2.85.

For the compound `S=C(Nc1cccc(Cl)c1)Nc1ccccc1Oc1ccccc1`, the z-score is 15.4 (active).

On to `Cc1ccc(OCC(=O)N/N=C\c2ccc(-c3cccc(C(=O)O)c3)o2)c(C)c1`, for which the z-score is 3.24 (active).

`CCc1nnc(NS(=O)(=O)c2ccc(NC(=S)NC(=O)c3ccccc3)cc2)s1`: the z-score is 5.21 (active).

For `O=C(Nc1nc2ccc(Cl)cc2s1)c1ccc(Br)o1`, the z-score was 6.8 (active).

`CCc1nnc(NC(=O)CSc2nc(-c3ccc(F)cc3)cc(-c3ccccc3)c2C#N)s1` showed a z-score of 2.35.

`N#CCSc1nc(Nc2ccc3c(c2)OCO3)c2ccccc2n1` registered a z-score of -0.556.

`COc1ccc(CCNC(=O)Cc2cc(OC)c(OC)cc2[N+](=O)[O-])cc1OC`: the z-score is -0.376.

Consider `CCOc1cc2[nH]c(=S)n(CCN3CCC(C)CC3)c(=O)c2cc1OCC`, for which the z-score is 0.809.

`Cc1noc(C)c1S(=O)(=O)N1CCN(c2ccccc2)CC1` gave a z-score of -0.073.

For the compound `O=C(Nc1cccc(C(=O)N2CCOCC2)c1)c1ncn[nH]1`, the z-score is -0.145.

`CCOc1ccc(N(CC)S(=O)(=O)c2ccc3c(c2)n(C)c(=O)c(=O)n3C)cc1` gave a z-score of -0.239.

For the compound `Cc1ccc(NC(=S)N=Nc2c(O)n(C)c3ccc(S(=O)(=O)N4CCOCC4)cc23)cc1`, the z-score is 3.93 (active).

Turning to `CCN(CC)CCCN1C(=O)c2oc3ccccc3c(=O)c2C1c1cccnc1` (configuration not stated), the z-score was 0.402.

Take `COc1ccc(NC(=O)CSc2nnc(Cn3cnc4ccccc43)n2C)cc1`: the z-score was 0.66.

For the compound `Oc1[nH]c2ccccc2c1N=Nc1nc2ccccc2s1`, the z-score is 2.12.

`Nc1nc(CSC(=S)N2CCOCC2)nc(Nc2ccc(F)cc2)n1`: the z-score is -0.0752.
